Test results: the supplement of paper PMC6522484
± gives the standard deviation of the averaged measurements.

Key:
[1] = test system: DLD1; assay: cell viability (CellTiter-Glo) relative to plate median (fraction of plate median); higher = more viable cells; details: 5 µM; treatment time 24 h; reporter: 7TFP
Outline: (§1)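 Two independent replicates were averaged for each reported value. Library compounds were applied at a final 5 µM for 24 h to colorectal cancer cell lines stably expressing lentiviral TCF/Wnt firefly luciferase reporters. Firefly luciferase or CellTiterGlo luminescence from each well was normalised to the plate median.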

[2] = test system: HCT116; assay: as above; details: 5 µM; treatment time 24 h; reporter: TCF4/Wnt
Outline: as §1

[3] = test system: SW480; assay: as above; details: 5 µM; treatment time 24 h; reporter: 7TFP
Outline: as §1

[4] = test system: DLD1; assay: TCF/Wnt firefly luciferase reporter signal relative to plate median (fraction of plate median); higher = higher Wnt reporter signal; details: 5 µM; treatment time 24 h; reporter: 7TFP
Outline: as §1

[5] = test system: SW480; assay: as above; details: 5 µM; treatment time 24 h; reporter: 7TFP
Outline: as §1

CO/N=C1\C[C@]2(C[C@@H]3C[C@@H](C/C=C(\C)C[C@@H](C)/C=C/C=C4\CO[C@@H]5[C@H](O)C(C)=C[C@@H](C(=O)O3)[C@]45O)O2)O[C@H](/C(C)=C/C(C)C)[C@H]1C
cell viability [1]: 0.891 ± 0.0092
cell viability [2]: 0.921 ± 0.019
cell viability [3]: 0.896 ± 0.042
TCF/Wnt firefly luciferase reporter signal [4]: 0.939 ± 0.24
TCF/Wnt firefly luciferase reporter signal [5]: 0.932 ± 0.11

CC(=O)OC[C@H]1O[C@@H](Oc2cc(OC(C)=O)c3c(=O)cc(-c4ccc(OC(C)=O)cc4)oc3c2)[C@H](OC(C)=O)[C@@H](OC(C)=O)[C@@H]1OC(C)=O
cell viability [1]: 1.02 ± 0.021
cell viability [2]: 1.11
cell viability [3]: 0.992 ± 0.054
TCF/Wnt firefly luciferase reporter signal [4]: 1.07 ± 0.13
TCF/Wnt firefly luciferase reporter signal [5]: 0.938 ± 0.036

CC1(C)C=Cc2cc3ccc(=O)oc3cc2O1
cell viability [1]: 0.979 ± 0.087
cell viability [2]: 1 ± 0.043
cell viability [3]: 1.04 ± 0.042
TCF/Wnt firefly luciferase reporter signal [4]: 1.21 ± 0.13
TCF/Wnt firefly luciferase reporter signal [5]: 1.165 ± 0.0071

CC(C)C1=CC2=CC[C@@H]3[C@](C)(CCC[C@@]3(C)C(=O)O)[C@H]2CC1
cell viability [1]: 0.967 ± 0.09
cell viability [2]: 0.97 ± 0.013
cell viability [3]: 0.897 ± 0.012
TCF/Wnt firefly luciferase reporter signal [4]: 1.1 ± 0.11
TCF/Wnt firefly luciferase reporter signal [5]: 0.912 ± 0.09

Cc1cc(O)c2c(c1O)C(=O)c1c(O)cc(C)c(O)c1C2=O
cell viability [1]: 0.979 ± 0.019
cell viability [2]: 0.968 ± 0.1
cell viability [3]: 0.986 ± 0.063
TCF/Wnt firefly luciferase reporter signal [4]: 0.964 ± 0.039
TCF/Wnt firefly luciferase reporter signal [5]: 1.01 ± 0.014

COc1cc(O)c(C(=O)/C=C/c2ccc(O)c(OC)c2)c(OC)c1
cell viability [1]: 1.025 ± 0.0071
cell viability [2]: 1.03 ± 0.083
cell viability [3]: 1.1 ± 0.071
TCF/Wnt firefly luciferase reporter signal [4]: 0.882 ± 0.11
TCF/Wnt firefly luciferase reporter signal [5]: 0.894 ± 0.037

O=C1c2c(O)cccc2C([C@@H]2O[C@H](CO)[C@@H](O)[C@H](O)[C@H]2O)c2cc(CO)cc(O)c21 (stereo not given in full)
cell viability [1]: 1.05 ± 0.1
cell viability [2]: 1.1 ± 0.078
cell viability [3]: 1.015 ± 0.0071
TCF/Wnt firefly luciferase reporter signal [4]: 1.2 ± 0.021
TCF/Wnt firefly luciferase reporter signal [5]: 1.07 ± 0.05

CC(=O)c1ccc[nH]1
cell viability [1]: 0.992 ± 0.04
cell viability [2]: 1.03 ± 0.048
cell viability [3]: 1.025 ± 0.0071
TCF/Wnt firefly luciferase reporter signal [4]: 0.87 ± 0.23
TCF/Wnt firefly luciferase reporter signal [5]: 0.798 ± 0.14

CC(=O)N(O)CCCCCNC(=O)CCC(=O)N(O)CCCCCNC(=O)CCC(=O)N(O)CCCCCN
cell viability [1]: 0.987 ± 0.015
cell viability [2]: 0.95 ± 0.032
cell viability [3]: 0.89 ± 0.073
TCF/Wnt firefly luciferase reporter signal [4]: 0.869 ± 0.067
TCF/Wnt firefly luciferase reporter signal [5]: 1.06 ± 0.021

CO[C@H]1C[C@@H]2CC[C@@H](C)[C@@](O)(O2)C(=O)C(=O)N2CCCC[C@H]2C(=O)O[C@H]([C@H](C)C[C@@H]2CC[C@@H](O)[C@H](OC)C2)CC(=O)[C@H](C)/C=C(\C)[C@@H](O)[C@@H](OC)C(=O)[C@H](C)C[C@H](C)/C=C/C=C/C=C/1C
cell viability [1]: 1.18 ± 0.028
cell viability [2]: 0.976 ± 0.049
cell viability [3]: 1.35 ± 0.11
TCF/Wnt firefly luciferase reporter signal [4]: 0.838 ± 0.15
TCF/Wnt firefly luciferase reporter signal [5]: 1.2 ± 0.21

O=C1NS(=O)(=O)c2ccccc21
cell viability [1]: 0.973 ± 0.052
cell viability [2]: 1.1 ± 0.085
cell viability [3]: 1.03 ± 0.044
TCF/Wnt firefly luciferase reporter signal [4]: 1.1 ± 0.042
TCF/Wnt firefly luciferase reporter signal [5]: 0.96 ± 0.14

Cn1ccnc1S
cell viability [1]: 0.997 ± 0.047
cell viability [2]: 1.04 ± 0.021
cell viability [3]: 0.981 ± 0.021
TCF/Wnt firefly luciferase reporter signal [4]: 0.988 ± 0.088
TCF/Wnt firefly luciferase reporter signal [5]: 0.95 ± 0.071

CN(C)c1ccc(C(=C2C=CC(=[N+](C)C)C=C2)c2ccc(N(C)C)cc2)cc1
cell viability [1]: 0.703 ± 0.016
cell viability [2]: 0.381 ± 0.17
cell viability [3]: 0.679 ± 0.013
TCF/Wnt firefly luciferase reporter signal [4]: 0.529 ± 0.091
TCF/Wnt firefly luciferase reporter signal [5]: 0.465 ± 0.012

COc1ccc([C@@H]2CC(=O)c3c(O)cc(O)cc3O2)cc1O
cell viability [1]: 1.01 ± 0.014
cell viability [2]: 0.93 ± 0.052
cell viability [3]: 0.9885 ± 0.0092
TCF/Wnt firefly luciferase reporter signal [4]: 1.02 ± 0.11
TCF/Wnt firefly luciferase reporter signal [5]: 0.982 ± 0.04

CC12CCCC(O)(C1)C1CC(C)(C)C1CC2 (stereo not drawn) [beta-CARYOPHYLLENE ALCOHOL]
cell viability [1]: 0.91 ± 0.072
cell viability [2]: 1.12 ± 0.14
cell viability [3]: 1 ± 0.04
TCF/Wnt firefly luciferase reporter signal [4]: 1.1 ± 0.028
TCF/Wnt firefly luciferase reporter signal [5]: 1.04 ± 0.028
